Screens deposited in PubChem BioAssay by The Scripps Research Institute Molecular Screening Center.
Rin1 Abl inh – blocks binding of human Rin1 to Abl. P00519+Q13671. inhibition, % at 7.35 µM. TR-FRET Rin1/Abl binding, biochemical. 0.4% of 360,000 active. AID 588664; in the data active = inhibition above about 5%, passing the limit was not always enough
UHRF1 binding – human UHRF1 methylated DNA binding inhibitors | Q96T88 | UHRF1 binding to methylated oligo, TR-FRET | inhibition, % at 4.4 µM | 0.75% of 370,000 active; in the data active = inhibition above about 21%;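 also: UHRF1 SRA domain binding a hemimethylated CpG hairpin DNA probe; 0% = median of test compound wells and 100% = reference inhibitor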
MBD2 inh – inhibitors of human MBD2 binding to methylated oligonucleotide | 0.31% of 370,000 active | Q9UBB5 | inhibition, % at 4.4 µM | TR-FRET; in the data active = inhibition above about 13%
Target sequence (Q9UBB5 whole entry, looked up): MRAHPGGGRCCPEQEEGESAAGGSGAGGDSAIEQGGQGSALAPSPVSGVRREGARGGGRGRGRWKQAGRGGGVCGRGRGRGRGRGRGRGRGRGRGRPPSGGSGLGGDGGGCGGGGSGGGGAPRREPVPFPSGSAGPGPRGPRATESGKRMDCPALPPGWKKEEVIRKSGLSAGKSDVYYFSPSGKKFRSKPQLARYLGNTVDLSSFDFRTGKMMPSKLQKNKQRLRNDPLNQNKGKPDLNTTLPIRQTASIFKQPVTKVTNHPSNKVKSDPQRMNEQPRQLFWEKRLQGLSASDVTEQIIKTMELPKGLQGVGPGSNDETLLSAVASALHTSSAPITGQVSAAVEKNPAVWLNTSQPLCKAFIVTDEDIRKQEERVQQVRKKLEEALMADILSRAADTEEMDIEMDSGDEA
TCR-CD3 inh – inhibitors of human TCR-CD3 interaction; TAMRA-labeled TCR probe fluorescence, biochemical; inhibition, % at 9.4 µM; 0.37% of 360,000 active; in the data active = inhibition above about 19%;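 also: recombinant mutant TCR 2C K166C tagged with TAMRA read by polarization; 0% = receptor in buffer alone and 100% = receptor with positive control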
LEDGF integ inh – blocks HIV-1 LEDGF/p75-dependent DNA integration; TR-FRET IN-LEDGF/p75 DNA integration, Eu/Cy5; inhibition, % at 3.7 µM; 0.64% of 370,000 active;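 active = inhibition above the screen-wide mean plus 3 SD, cut at about 13% in these data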;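 also: signal is the Cy5 over europium emission ratio at 671 and 618 nm; 0% = plate median of compound wells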
Rin1 Abl conf – confirmation of inhibitors of human Rin1-Abl interaction; inhibition, % at 7.35 µM; 49% of 1,300 active; shares compounds with Rin1 Abl inh; TR-FRET Rin1-Abl binding, purified proteins
GFP quencher – GFP fluorescence interference artifact. inhibition, % at 6.75 µM. inhibitors/quenchers counterscreen. 8.5% of 1,300 active. shares compounds with Rin1 Abl inh;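 also: ABL1-eGFP fusion protein alone without its partner RIN1-SBP; 0% = protein with vehicle and 100% = wells lacking protein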
GFP quench DR – quenches GFP in dose response, Rin1-Abl counter-screen. shares compounds with Rin1 Abl inh. GFP fluorescence interference/quenching counterscreen. IC50, µM. 230 tested, under 10 active. AID 602182; call rule not given here;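 also: ABL1-eGFP fusion protein alone without its RIN1 binding partner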
Numbers without * were called inactive. Most compounds without a hit are left out; they make up all but 2% or so of the library. Rule as the data show it, unless noted: active = inhibition above about 6.5%; inactive = the rest.

What do the screens show for `COc1ccc(CNC(=O)CCSCc2ccccc2Cl)c(OC)c1`?
Rin1 Abl inh: -2.0; UHRF1 binding: -0.9; MBD2 inh: 0.0; TCR-CD3 inh: 8.9; LEDGF integ inh: 2.2

Results for Cc1ccccc1OCC(=O)NCCNC(=O)c1ccccn1 ?
Rin1 Abl inh: 14.8*; UHRF1 binding: -0.1; MBD2 inh: -0.6; TCR-CD3 inh: -0.9; LEDGF integ inh: 1.3; Rin1 Abl conf: -0.9; GFP quencher: 1.0

What do the screens show for `COc1ccc(C2=NOC(C)(c3nnc(-c4ccncc4)o3)C2)cc1` (stereo not drawn)?
Rin1 Abl inh: 12.2*; UHRF1 binding: -4.2; MBD2 inh: -5.4; TCR-CD3 inh: 5.9; LEDGF integ inh: -1.0; Rin1 Abl conf: 3.2; GFP quencher: 0.7

How did Cc1[nH][nH]c(=O)c1C(c1c(C)[nH][nH]c1=O)c1cn(Cc2ccc(Cl)c(Cl)c2)c2ccccc12 do in these assays?
Rin1 Abl inh: 14.2*; UHRF1 binding: 17.6; MBD2 inh: -0.9; TCR-CD3 inh: -3.0; LEDGF integ inh: 4.7; Rin1 Abl conf: 0.2; GFP quencher: 3.0

What do the screens show for `CCN(CC)CCCNC(=O)C1c2ccccc2Oc2ccccc21`?
Rin1 Abl inh: 5.0*; UHRF1 binding: -0.4; MBD2 inh: 1.9; TCR-CD3 inh: 5.6; LEDGF integ inh: 2.2; Rin1 Abl conf: 0.7; GFP quencher: -0.8

What do the screens show for `CCc1ccccc1NC(=S)NNC(=O)c1ccccc1Cl`?
Rin1 Abl inh: 1.9; UHRF1 binding: -2.7; MBD2 inh: -3.4; TCR-CD3 inh: 4.8; LEDGF integ inh: -0.8

How did CC[C@]12c3[nH]c4ccc(OC)cc4c3CCN1C(=O)C(CC(=O)NCCc1ccccn1)C[C@@H]2C(=O)N1CCN(C(=O)c2ccco2)CC1 (stereo partly drawn) do in these assays?
Rin1 Abl inh: 16.0*; UHRF1 binding: 3.0; MBD2 inh: -1.9; TCR-CD3 inh: 6.6; LEDGF integ inh: 1.7; Rin1 Abl conf: 6.0; GFP quencher: 2.2

How did CCOC(=O)C1CCN(C(=O)CCC2CCCC2)CC1 do in these assays?
Rin1 Abl inh: -1.8; UHRF1 binding: 0.0; MBD2 inh: -1.7; TCR-CD3 inh: 0.6; LEDGF integ inh: -3.3

What do the screens show for `COC(=O)c1ccc(Cn2cnc3c(cnn3-c3ccc(F)cc3)c2=O)o1`?
Rin1 Abl inh: -1.7; UHRF1 binding: -3.6; MBD2 inh: 2.2; TCR-CD3 inh: 2.1; LEDGF integ inh: 0.7

How did O=C(/C=C/c1cccc(O)c1)c1cccnc1 do in these assays?
Rin1 Abl inh: -3.8; UHRF1 binding: 0.6; MBD2 inh: 2.7; TCR-CD3 inh: -0.2; LEDGF integ inh: -2.7

What do the screens show for `CCC1CCCCN1CCCNC(=O)c1ccc2c(c1)c(C)c(C)n2CC` (stereo not drawn)?
Rin1 Abl inh: 14.8*; UHRF1 binding: 3.9; MBD2 inh: 3.6; TCR-CD3 inh: -6.6; LEDGF integ inh: -2.6; Rin1 Abl conf: -4.4; GFP quencher: 2.1

Results for CC(=O)Nc1ccc(S(=O)(=O)N2CCC(C(=O)NCCC(=O)Nc3nccs3)CC2)cc1 ?
Rin1 Abl inh: 11.2*; UHRF1 binding: 0.0; MBD2 inh: 3.2; TCR-CD3 inh: -2.1; LEDGF integ inh: -3.1; Rin1 Abl conf: 6.2; GFP quencher: -0.2

Results for Clc1ccc(C2[C@H]3CN(Cc4cccnc4)[C@H](c4ccccc4)C34CC2(c2cccnc2)C4)cn1 (stereo partly drawn) ?
Rin1 Abl inh: 58.8*; UHRF1 binding: 1.5; MBD2 inh: -6.3; TCR-CD3 inh: 0.3; LEDGF integ inh: 3.4; Rin1 Abl conf: 71.7*; GFP quencher: -0.4

How did c1ccc2[nH]c(SCc3cn4ccccc4n3)nc2c1 do in these assays?
Rin1 Abl inh: 5.6*; UHRF1 binding: 0.9; MBD2 inh: 1.0; TCR-CD3 inh: 6.0; LEDGF integ inh: 2.9; Rin1 Abl conf: -1.7; GFP quencher: 1.1

Results for C[C@@H](c1ccccc1)N1C[C@H](COCc2ccccc2)Oc2cc(N3CC[C@@H](O)C3)ccc2S1(=O)=O ?
UHRF1 binding: 0.4; MBD2 inh: -1.4; TCR-CD3 inh: -4.8; LEDGF integ inh: 5.9

What do the screens show for `CCOC(=O)CC[C@H]1CC[C@]2(CCCN(C(=O)c3ccc4ccccc4n3)C2)O1`?
UHRF1 binding: -1.7; MBD2 inh: 9.6; LEDGF integ inh: 1.0

Results for O=C(CC1CC1)N[C@@H]1CC[C@@H](CCNS(=O)(=O)c2ccc(F)cc2)O[C@@H]1CO ?
UHRF1 binding: 0.0; MBD2 inh: -3.5; TCR-CD3 inh: 12.8; LEDGF integ inh: 0.7

What do the screens show for `Cc1cccc(-n2c(=O)c3ccccc3n3c(=S)[nH]nc23)c1C`?
Rin1 Abl inh: 3.0; UHRF1 binding: -1.3; MBD2 inh: -1.5; TCR-CD3 inh: -1.4; LEDGF integ inh: -0.3

How did Cc1ccc(S(=O)(=O)N2CCCC2CNC(=O)C(=O)NCc2ccc3c(c2)OCO3)cc1 (stereo not drawn) do in these assays?
Rin1 Abl inh: 10.4*; UHRF1 binding: -0.8; MBD2 inh: 0.7; TCR-CD3 inh: -2.6; LEDGF integ inh: 3.3; Rin1 Abl conf: 5.8; GFP quencher: -0.5

How did COc1ccc(Cc2nc3ccc(C(=O)NCC4COCCO4)cc3o2)cc1 (stereo not drawn) do in these assays?
Rin1 Abl inh: 7.8*; UHRF1 binding: 4.0; MBD2 inh: -2.2; TCR-CD3 inh: 3.9; LEDGF integ inh: 0.3; Rin1 Abl conf: -0.7; GFP quencher: -1.2

How did COc1ccccc1/C=N/NC(=O)c1cccc2ccccc12 do in these assays?
Rin1 Abl inh: -3.4; UHRF1 binding: -1.7; MBD2 inh: -5.3; TCR-CD3 inh: 3.4; LEDGF integ inh: -0.4

How did CN(C)c1ccc(/C=C2\Oc3ccc(C#Cc4cccc(N)c4)cc3C2=O)cc1 do in these assays?
Rin1 Abl inh: 0.9

How did Cc1ncc(CN2CCCC(C(=O)Nc3ccc(-c4cscn4)cc3)C2)cn1 (stereo not drawn) do in these assays?
Rin1 Abl inh: 4.6; UHRF1 binding: 0.9; MBD2 inh: 0.7; TCR-CD3 inh: -4.1; LEDGF integ inh: -5.1

Results for c1ccc(-c2ccc3nnnn3n2)cc1 ?
Rin1 Abl inh: -2.7; UHRF1 binding: 0.3; MBD2 inh: 5.7; TCR-CD3 inh: -9.6; LEDGF integ inh: -2.7

What do the screens show for `O=C(OCCCCOC(=O)c1ccccc1)c1ccccc1`?
Rin1 Abl inh: 2.1; UHRF1 binding: -0.1; MBD2 inh: -1.4; TCR-CD3 inh: 4.2; LEDGF integ inh: 1.2

How did Cc1ccc(S(=O)(=O)CCC(=O)OCc2cc(=O)oc3cc(C)ccc23)cc1 do in these assays?
Rin1 Abl inh: -2.6; UHRF1 binding: 1.2; MBD2 inh: -4.6; TCR-CD3 inh: -6.1; LEDGF integ inh: -0.6
